BAZ2B block: BAZ2B (human) inhibition; AlphaScreen BAZ2B-H3K14Ac peptide displacement; 4.4% of 360,000 active; Q9UIF8; AID 504333; Potency, µM (series often up to 114 µM), without a hit: top-dose activity change, negative = inhibition, actives largely listed as inhibitors; further: potency means the concentration at half of the fitted maximal effect; on the % scale 0 is the no-effect control and ±100 the full control effect; nearly all actives have a fitted effect of over 60% in size
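Multi-concentration screen (max 110 uM) measuring displacement of acetylated histone H3 peptide from BAZ2B by AlphaScreen, using 50 nM protein, 50 nM peptide and 10 ug/mL streptavidin donor plus Ni-chelate acceptor beads.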
G9a block: G9a (human) methyltransferase inhibition; Potency, µM (doses to about 102 µM), without a hit: at the highest dose activity, negative = inhibition, hits mostly inhibitors; AID 504332; 8.8% of 350,000 active; Q96KQ7; G9a H3K9 monomethylation, AlphaScreen, 2 h; further: potency means the concentration at half of the fitted maximal effect; on the % scale 0 is the no-effect control and ±100 the full control effect; nearly all actives have a fitted effect of over 75% in size
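Enzyme 20 nM + cpd, 15 min RT; add b-H3K9 pep 500 nM / SAM 20 uM; 2 h RT; anti-H3K9me1 Ab 0.5 ug/mL + SA donor / anti-rabbit acceptor beads 20 ug/mL each, 10 min; AlphaScreen read.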
PLK1 PBD block: inhibitors of human PLK1 polo-box domain binding; Plk1 PBD binding of FITC phosphopeptide, fluorescence polarization; 2.8% of 360,000 active; AID 720504; P53350; Potency, µM, without a hit: max response, negative = inhibition, usual class: inhibitors; further: potency means the concentration at half of the fitted maximal effect; series mostly up to about 57 µM; on the % scale 0 is the no-effect control and ±100 the full control effect; nearly all actives have a fitted effect of over 65% in size
JMJD2A Tudor inh: blocks the human JMJD2A Tudor domain; 4.4% of 390,000 active; Potency, µM (doses to about 114 µM), inactives show at the highest dose activity change, negative = inhibition, hits mostly inhibitors; O75164; AlphaScreen JMJD2A-Tudor / H3K4me3 peptide binding; further: potency means the concentration at half of the fitted maximal effect; on the % scale 0 is the no-effect control and ±100 the full control effect; nearly all actives have a fitted effect of over 50% in size
PI5P4Ka inh: PI5P4K alpha (human) kinase inhibition | PI5P4Kalpha enzyme, ADP-Glo luminescence, 60 min; stronger effect = lower value | 1.2% of 330,000 active | P48426 | AID 652105 | max response, %; active means max response of -50% or lower; inconclusive means between -30% and -50%; inactive means -30% or higher; further: value at the top dose of about 77 µM; on the % scale 0 is the no-effect control and ±100 the full control effect
Target sequence (P48426 whole entry, looked up): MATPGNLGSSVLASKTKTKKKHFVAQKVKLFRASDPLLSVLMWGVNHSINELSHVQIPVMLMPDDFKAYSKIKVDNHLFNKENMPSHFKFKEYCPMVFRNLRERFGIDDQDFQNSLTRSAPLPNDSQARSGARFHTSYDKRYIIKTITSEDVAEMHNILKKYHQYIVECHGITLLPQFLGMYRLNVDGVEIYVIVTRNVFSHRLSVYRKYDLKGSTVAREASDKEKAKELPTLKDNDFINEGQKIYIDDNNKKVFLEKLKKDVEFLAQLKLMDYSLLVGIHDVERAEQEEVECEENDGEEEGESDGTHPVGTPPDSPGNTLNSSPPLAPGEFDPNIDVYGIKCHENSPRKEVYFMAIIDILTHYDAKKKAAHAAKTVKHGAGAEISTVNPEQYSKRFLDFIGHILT
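Enzyme plus substrate dispensed, test compounds pinned in, then ATP (5 microM final) added. After 60 min at RT, ADP-Glo reagent 1 for 45 min and reagent 2 for 30 min preceded luminescence imaging.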
HP1b chromo inh: inhibitors of HP1-beta chromodomain binding to methylated histone tails | AID 540317 | AlphaScreen HP1-beta / biotin-H3K9me3 peptide binding | 0.56% of 390,000 active | P83916 | Potency, µM (highest dose often 114 µM), for inactives: at the top dose activity change, negative = inhibition, actives largely listed as inhibitors; further: potency means the concentration at half of the fitted maximal effect; nearly all actives have a fitted effect of over 70% in size
Target sequence (P83916 whole entry, looked up): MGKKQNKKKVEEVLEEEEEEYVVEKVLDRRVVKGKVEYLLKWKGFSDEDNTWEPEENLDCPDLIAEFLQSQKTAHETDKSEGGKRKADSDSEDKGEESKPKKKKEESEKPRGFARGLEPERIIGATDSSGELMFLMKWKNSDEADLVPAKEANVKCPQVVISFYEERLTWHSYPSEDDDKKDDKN
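HP1-beta protein (50 nM final) preincubated 30 min at room temperature with biotinylated H3(1-18)K9me3 peptide (50 nM) in PBS pH 7.4, 0.01% Tween-20, then compound added for 30 min. AlphaScreen streptavidin donor/nickel chelate acceptor beads (10 ug/mL final), 30 min dark, luminescence read.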
Starred values were filed as active, the others as inactive; u = inconclusive; x = no result given; [ ] = another dose, or the depositor's remark. Only some compounds are listed: those with a hit (about 12% of all), similar ones and a draw of the others. Unless noted, the call rests on the fitted dose curve; in most records, active means well fitted curve in the direction sought with a large enough effect; inconclusive means small, poorly fitted or top-dose-only effect, or another doubt; inactive means no such curve, though single readings can be large; an effect the other way counts as inactive or inconclusive.

SMILES	BAZ2B block	G9a block	PLK1 PBD block	JMJD2A Tudor inh	PI5P4Ka inh	HP1b chromo inh
CCN(CC)c1ccc(C(=O)OCC(=O)NC2CCCCC2C)cc1 (stereo not drawn)	7%	-11%	30µM*	50µM*	-8	1%
Cc1ccccc1SCC(=O)N/N=C/c1ccc(F)cc1	-19%	-14%	1%	-23%	14	24%
C#CCOCCOCCOCCNc1nc(N2CCOCC2)nc(N2CCN(C(=O)[C@H](CCC(=O)O)n3cc(C(N)[C@H](C)CC)nn3)CC2)n1 (stereo partly drawn)	-30%	8%[12.7 µM]	-21%	40µM*	5	57%
CCCCCCCCCCCCCCCC[n+]1ccc(/C=N/O)cc1	6%	9%[59 µM]	-1%	-25%	-60*	-4%
CC(C)Cn1c(N)c(C(=O)COC(=O)c2cc(-c3ccco3)nc3ccccc23)c(=O)n(C)c1=O	79µM*	u	u	40µM*	-97*	u
Cc1ccc(C)c(N2CCN(S(=O)(=O)c3c(C(=O)N4CCC(C)CC4)c(C)n(C)c3C)CC2)c1	50µM*	10%[12.7 µM]	x	u	x	-10%
Cc1cc(=O)[nH]c(NN=C2CCCCC2C)n1 (stereo not drawn)	x	x	-5%	0.89µM*	-7	-24%
Cc1ccc(CSC2=Nc3ccccc3C3=NC(CC(=O)NC4CCCCC4)C(=O)N23)cc1 (stereo not drawn)	-2%	3%[59 µM]	x	-12%	x	25%
CC(C)(C)NC(=O)NC(=O)Cn1cc(C(F)(F)F)ccc1=O	6%	22%[59 µM]	-7%	-3%	-3	55%
CC(C)CC(C(=O)O)N1C(=O)C2C3CC(C2C1=O)C1C(c2ccccc2)c2sc(=O)[nH]c2SC31 (stereo not drawn)	7%	u	17µM*	-19%	-3	3%
COc1ccc(CN2C(=O)C(CC(=O)NC3CC3)CC(C(=O)N(C)C)=C2C)cc1 (stereo not drawn)	x	x	-6%	x	-9	x
CCC(=O)Nc1nc2ccc(NC(=O)COc3ccccc3)cc2s1	-17%	79µM*	2%	-1%	-3	36%
Cc1onc(-c2c(F)cccc2Cl)c1C(=O)NC1C(=O)N2C1SC(C)(C)C2C(=O)O (stereo not drawn)	x	23%[59 µM]	x	x	x	x
COC(=O)Cc1csc(NC(=O)CSc2nnc3ccccn23)n1	0%	4%	17µM*	u	-28	u
CCCCCCCc1c(C#N)c(N)[nH]c(=S)c1C#N	u	u	24µM*	-28%	-56*	7%
CSc1ncccc1C(=O)N1CCN(S(=O)(=O)c2ccccc2)CC1	3%	8%	-8%	-13%	-3	0%
CCCS(=O)(=O)c1nnnn1-c1cccc(OC)c1	-1%	u	13µM*	4%	x	58%
c1csc(-c2nc3nc4ccccc4nc3n2Cc2ccc3c(c2)OCO3)c1	9%	51%[12.7 µM]	27µM*	9%[11.4 µM]	-12	11%
Cc1ccc(-c2csc(NC(=O)c3ccc(-c4ccccc4)cc3)n2)o1	u	-9%[59 µM]	-23%	u	u	u
O=Cc1ccc(-c2ccc([N+](=O)[O-])cc2Cl)o1	u	35µM*	-1%	u	u	-15%
COC(=O)Cc1c(C)c2ccc3c(c2oc1=O)CN(Cc1ccccc1OC)CO3	3%	-30%[59 µM]	x	u	x	58%
Cc1ccc2c(=O)cc(C(=O)Nc3c(C)n(C)n(-c4ccccc4)c3=O)oc2c1C	-8%	-4%[59 µM]	x	1%	x	15%
C=CCNC(=O)C(=O)NCC(c1ccc2c(c1)OCO2)N1CCOCC1 (stereo not drawn)	-11%[57.1 µM]	66%	-29%	-14%	0	-3%
O=C(CCN1C(=O)/C(=C/c2ccccc2)SC1=S)NNC(=O)c1ccncc1	-4%	-6%	-19%	-32%	0	-12%
CCN(CC)C(=O)C1=C(C)N(CCCOC)C(=O)C(CC(=O)NCCCN(C)C)C1 (stereo not drawn)	x	x	-12%	x	-1	x
SMILES	BAZ2B block	G9a block	PLK1 PBD block	JMJD2A Tudor inh	PI5P4Ka inh	HP1b chromo inh
COc1ccc(CNC(=O)CCn2ccc3cc(S(=O)(=O)N4CCCC4)ccc32)cc1	7%	-5%	-9%	-8%	-3	19%
O=C(O)c1ccc(N2CCCCC2)cc1	10%	12%[59 µM]	0%	-7%	x	26%
O=C(O)C1C2C=CC(C2)C1C(=O)Nc1cccc(F)c1 (stereo not drawn)	-6%	-28%[59 µM]	-10%	1%	x	32%
CN(CC(=O)NC(=O)NCc1ccccc1)Cc1ccc(Cl)cc1	-3%	45µM*	-19%	16%	-5	45%
O=C1Nc2ccccc2/C1=C/c1ccc([N+](=O)[O-])cc1	-11%	-4%	5%	-1%	-7	31%
Nn1c(Cc2ccc(Br)cc2)n[nH]c1=S	u	2.2µM*	12µM*	7.1µM*	-19	u
Cc1cccc(C)c1Nc1c(-c2ccccn2)nc2ccccn12	25µM*	40µM*	4%	45µM*	-2	u
Cc1cc(C(=O)COC(=O)/C=C/c2cccc(F)c2)c(C)n1C	7%	u	4%	-7%	-11	-21%
CCN(CC)CCN(CC)Cc1ccccc1Br	-12%	50µM*	-4%	-2%	x	35%
Cc1ccc(C)c(N2CCN(C(=O)c3ccc(-c4nc(COc5ccccc5)c(C)o4)cc3)CC2)c1	-35%	-44%[59 µM]	x	-24%	x	22%
NNc1ccc(Cc2ccc(Cl)cc2Cl)nn1	2.8µM*	-24%	-19%	28µM*	7	23%
CC(C)(C)NCCOc1ccc2ccccc2c1	-13%	-31%	-13%	-24%	2	68%
COc1ccc(-c2csc(NC(=O)CN3C(=O)NC4(CCCC4)C3=O)n2)c(OC)c1	-4%	50µM*	-4%	-30%	-15	0%
COc1ccc(C(=O)c2ccc([N+](=O)[O-])cc2)c(OC)c1OC	x	x	-1%	-22%	6	2%
CC1=C(C(=O)OC2CCCC2)C(c2ccccc2C(F)(F)F)CC(=O)N1 (stereo not drawn)	0%	-5%[59 µM]	x	-5%	x	32%
NC(=O)C(CC(=O)O)NC(=O)[C@@H]1CCCCNc2c(I)cc([N+](=O)[O-])cc2C(=O)N[C@@H](CO)C(=O)NCC(=O)N1 (stereo partly drawn)	u	28µM*	x	x	x	x
O=C(Cc1ccc2c(c1)CCCC2)Nc1ccc2ccccc2c1	-4%	7.1µM*	u	-12%	-1	u
CCN(C(=O)C1CCN(S(=O)(=O)c2c(C)noc2/C=C/c2ccc(C)cc2)CC1)c1cccc(C)c1	-1%	4%[59 µM]	x	-9%	x	23%[57 µM]

High-throughput results from PubChem BioAssay.
